Values without a mark were called inactive. Calls of active or inactive are those of the source.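 How the source made its calls: active means inhibition at or above 50% relative to wild type and mutant plate controls; inactive means inhibition below 50%.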
Experiment: inhibitors of Chlamydomonas gravitaxis, primary screen, whole organism, Chlamydomonas reinhardtii, WT vs cilia-less mutant, absorbance, 96-well (AID 463189);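 further: 0% = wild type cc124 cells in DMSO and 100% = ciliumless bld1 mutant cells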
Settings: OD600 absorbance, 2 days, at 10 µM, hits give high values

Point of comparison: N#C/C(=C\c1ccc(O)c(O)c1)C(=O)NCCCNC(=O)/C(C#N)=C/c1ccc(O)c(O)c1, inhibition 1.37%. Against it:
- CNc1ncnc2c1ncn2[C@@H]1O[C@H](CO)[C@H](O)C1O (stereo not given in full) — higher, 7.79%
- CNC[C@H](O)c1ccc(O)c(O)c1 — higher, 1.9%
- CC(C)NCC(O)c1cc(O)cc(O)c1 (stereo not given) — higher, 11.3%
- O=C(O)c1cccnc1C(=O)O — higher, 3.76%
- N[C@@H](Cc1c[nH]c2ccc(O)cc12)C(=O)O — higher, 4.83%
- COc1cc2c(CCNC(C)=O)c[nH]c2cc1Cl — higher, 4.11%
- CN1C(=O)CC[C@H]1c1cccnc1 — higher, 4.07%
- NCCC(=O)NCCc1cnc[nH]1 — higher, 3.88%
- COC(=O)C1=C(C)NC(C)=C([N+](=O)[O-])C1c1ccccc1C(F)(F)F (stereo not given) — higher, 5.83%
- COC(=O)[C@H](NC(=O)c1cc(-c2ccccc2)nc2ccccc12)c1ccccc1 — higher, 1.92%
- CCN1CCCC1CNC(=O)c1cc(S(N)(=O)=O)ccc1OC (stereo not given) — higher, 2.91%
- CC(C)CN(C)c1nc(N)c(C(=O)N=C(N)N)nc1Cl — lower, -3.31%
- N[C@H](C(=O)O)[C@H](O)C(=O)O — lower, 0.558%
- NCCNC(=O)c1ncsc1-c1cccc(F)c1 — lower, 0.32%
- Clc1cccc(Cl)c1NC1=NCCN1 — higher, 5.28%
- O=C1CC2(CCCC2)CC(=O)N1CCCCN1CCN(c2ncccn2)CC1 — higher, 3.65%
- CCn1ccnc1CC1COc2ccccc2O1 (stereo not given) — higher, 5.81%
- COc1cc2c(c(OC)c1OC)-c1ccc(OC)c(=O)cc1[C@@H](NC(C)=O)CC2 — higher, 4.38%
- c1ccc(-c2ccccn2)nc1 — lower, 1.35%
- Nc1nc(Cl)nc2c1ncn2[C@@H]1O[C@H](COP(=O)(O)OP(=O)(O)OP(=O)(O)O)[C@H](O)C1O (stereo not given in full) — lower, 0.076%
- c1cnc2c(c1)ccc1cccnc12 — higher, 10.8%
- CC(N)=NCCC[C@H](N)C(=O)O — higher, 5.15%
- O=C(Nc1ccccc1)c1cc([N+](=O)[O-])ccc1Cl — higher, 2.4%
- O=c1ccc2ccc(O)c(O)c2o1 — lower, -4.31%
- CC(O)C(O)[C@H]1CNc2nc(N)[nH]c(=O)c2N1 (stereo not given in full) — higher, 6.73%
- NC(=NCc1ccccc1)NC(=O)c1nc(Cl)c(N)nc1N — lower, -1.5%
- OCc1ccc(-c2nn(Cc3ccccc3)c3ccccc23)o1 — higher, 3.81%
- CC(/C=C/c1cccc(Oc2ccc(F)cc2)c1)N(O)C(N)=O (stereo not given) — higher, 4.78%
- Nc1nc(Nc2ccccc2)nc2c1ncn2[C@@H]1O[C@H](CO)[C@H](O)C1O (stereo not given in full) — lower, -1.98%
- CC(C)(C=O)Cc1cc(C(C)(C)C)c(O)c(C(C)(C)C)c1 — lower, -3.35%
- O=C1C2C=CC=CC2=NC(=S)N1CCN1CCC(=C(c2ccc(F)cc2)c2ccc(F)cc2)CC1 (stereo not given) — lower, -0.94%
- COc1ccccc1NC(=O)Nc1nc(-c2cccnc2)nc2ccccc12 — lower, -0.831%
- CCCN(CCc1ccccc1)C1CCc2c(O)cccc2C1 (stereo not given) — higher, 5.13%
- O=C1N=C(O)CN1/N=C/c1ccc(-c2ccc([N+](=O)[O-])cc2)o1 — higher, 4.87%
- CNCC[C@H](Oc1ccc(C(F)(F)F)cc1)c1ccccc1 — lower, -14.3%
- Cc1scc2c1N(C(=O)CN1CCN(C)CC1)c1ccccc1NC2=O — lower, -1.6%
- CCCn1c(=O)c2c(ncn2C)n(CCC)c1=O — higher, 6.81%
- Cn1cnc2c(NCc3ccccc3)nc(NCCO)nc21 — higher, 5.79%

For Clc1ccccc1C(c1ccccc1)(c1ccccc1)n1ccnc1, the inhibition was 96% (active).

— PubChem BioAssay
